Results on seven molecules are retold here after PubChem BioAssay (NCATS).

“And” between values parts separate entries of the source, which are not always exact repeats. Equal entries are not always repeated. Records with an inconclusive call do not appear. The source made the active and inactive calls. Unless noted, calls follow the shape of the dose curve; as a rule, active = well fitted curve in the direction sought with a large enough effect; inconclusive = small, poorly fitted or top-dose-only effect, or another doubt; inactive = no such curve, though single readings can be large; an effect the other way counts as inactive or inconclusive.

Experiment [1] can be described thus: Validation of Assay for Modulators of Lamin A Splicing (AID 1459; active = well fitted curve in the direction sought with a large enough effect in the signal ratio; the % refers to the signal ratio;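 also: cells exposed to compound for two days before reading; 0% is about no effect; ratio rise marks activators and ratio drop marks inhibitors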). In outline: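 Splicing correction is reported by an EGFP-containing lamin A minigene in stably transfected S3 HeLa cells, while DsRed2 controls for viability and nonspecific signal. Cells are exposed to compounds for 48 hrs before the GFP over RFP ratio is taken.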
Experiment [2] can be described thus: qHTS Assay for Lipid Storage Modulators (AID 1519; calls by dose curve; as to activity change, negative = inhibition: % is scaled to controls: 0 for no effect and ±100 for the full control effect). The following applies: Drosophila S3 cells, BODIPY lipid droplet/cell ratio, laser cytometry, cells loaded with oleic acid; for activity change, negative = inhibition: at 57.5 µM (top of the series). In outline:
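Cells seeded at 5,000 per well were treated with compounds over a concentration series and loaded with oleic acid (400 uM, as added). Lipid droplet fluorescence (488 nm excitation, 500-530 nm channel) was read by laser-scanning cytometry and normalized to 20 uM Triacsin C.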
On the technique in general: Quantitative high-throughput screening tests each substance at several concentrations.

For experiment [3], the target named is DNA repair nuclease/redox regulator APEX1 (Homo sapiens) (UniProt P27695). Kind of experiment: qHTS Validation Assay for Inhibitors of the Human Apurinic/apyrimidinic Endonuclease 1 (APE1) (AID 1705;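 also: TAMRA fluorescence gain over two minutes as APE1 cuts a quenched THF abasic duplex; % is scaled to controls: 0 for no effect and ±100 for the full control effect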). In outline:
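Endonuclease activity of human APE1 is followed as dequenching when the enzyme incises a tetrahydrofuran abasic site in a short duplex labelled 5'-TAMRA/3'-BHQ-2 (50 nM final), after 15 min enzyme–compound preincubation at room temperature.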

Experiment [4] can be described thus: Counterscreen for APE1 Inhibitors: Fluorescent Dye Displacement Validation Assay (AID 1707).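 Also: plate controls were ThO with dsDNA and no compound for no effect and ThO without dsDNA for full effect.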 In outline: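 Compounds are scored by their ability to displace Thiazole Orange (250 nM) from a 50 nM TAMRA-tagged duplex bearing a tetrahydrofuran abasic site. Buffer is 50 mM Tris-HCl pH7.5, 50mM NaCl, 2 mM MgCl2, 0.01% Tween-20.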
For experiment [5], the target named is Endonuclease 4 (Escherichia coli (strain K12)) (UniProt P0A6C1). Kind of experiment: Counterscreen for APE1 Inhibitors: qHTS Validation Assay for Inhibitors of Endonuclease IV (AID 1708). Also: % is scaled to controls: 0 for no effect and ±100 for the full control effect. In outline: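 E. coli EndoIV at 2 nM final, preincubated 15 min at room temperature with compound, then 50 nM TAMRA/BHQ-2 THF abasic-site duplex added. Buffer: 50 mM Tris-HCl pH 7.5, 50 mM NaCl, 2 mM MgCl2, 1 mM DTT, 0.01% Tween-20. Kinetic fluorescence increase, third minus first read.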
In general terms: Counterscreens check selectivity or assay interference.

Experiment [6] has as its target ATP-dependent DNA helicase Q1 (Homo sapiens) (UniProt P46063). Kind of experiment: qHTS Validation Assay for Inhibitors of RecQ-Like Dna Helicase 1 (RECQ1) (AID 2353).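 Also: plate controls were DMSO vehicle for no effect and enzyme-free control for full effect.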 In outline:
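50 nM RECQ1T1 preincubated 15 min with compound in Tris pH 8.0 buffer with MgCl2, DTT, Tween-20 and 2.5 ug/ml poly(dI-dC); started with 200 nM TAMRA/BHQ-2 forked duplex and 2 mM ATP. Unwinding read as fluorescence (525/598 nm), two reads 2 h apart.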

Experiment [7] can be described thus: Validation screen for small molecules that induce DNA re-replication in MCF 10A normal breast cells (AID 463097). Also: 0% is about no effect; nearly all actives have a fitted effect of over 60% in size. A digest of the protocol:
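DNA re-replication was detected as a rise in nuclei with elevated Hoechst fluorescence after a 48 hr compound exposure of MCF 10A cells at 37 C.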

Experiment [8] is described as follows: Quantitative high throughput screen for delayed death inhibitors of the malarial parasite plastid, 96 hour incubation (AID 488745).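 Also: luciferase-expressing P. falciparum in erythrocytes at 2% hematocrit and 0.1% parasitemia; % is scaled to controls: 0 for no effect and ±100 for the full control effect; nearly all actives have a fitted effect of over 70% in size.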 In outline:
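Infected erythrocytes were added to compound in Albumax-supplemented RPMI 1640 at 0.1% parasitemia and 2% hematocrit (final), incubated 96 h at 37 C under 5% CO2, then luciferase reagent was added and luminescence measured.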

Experiment [9] is described as follows: Quantitative high throughput screen for delayed death inhibitors of the malarial parasite plastid, 48 hour incubation (AID 488752). Also: % is scaled to controls: 0 for no effect and ±100 for the full control effect; nearly all actives have a fitted effect of over 65% in size. A digest of the protocol: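 Readout is firefly luciferase luminescence from a reporter integrated into the parasite genome, with lower signal taken as inhibited growth. Infected red cells (0.1% parasitemia, 2% hematocrit final) are cultured with compound for one 48 h cycle at 37 C.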

The target of experiment [10] is M-phase phosphoprotein 8 (Homo sapiens) (UniProt Q99549). Nature of the experiment: qHTS Validation Assay for Inhibitors for MPP8 Chromodomain Interactions with Methylated Histone Tails (AID 488949).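 Also: AlphaScreen signal from MPP8 chromodomain bound to biotinylated H3K9me3 peptide; top concentration of the series differs between compounds; % is scaled to controls: 0 for no effect and ±100 for the full control effect; nearly all actives have a fitted effect of over 55% in size.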 In outline: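 Disruption of the preformed MPP8–trimethyl-H3K9 peptide complex (both 50 nM, 30 min, RT) is measured after 30 min compound exposure, using AlphaScreen proximity beads; aurintricarboxylic acid titration serves as plate control.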

The target of experiment [11] is Thyrotropin-releasing hormone receptor (Homo sapiens) (UniProt P34981). Nature of the experiment: qHTS for Small Molecule Agonists and Allosteric Enhancers of Human TRH Receptor: Validation Screen for Agonists (AID 493127;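 active = calcium activation more than 3 SD above the typical response in the agonist read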;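 also: intracellular calcium rise by fluo-8 fluorescence before TRH EC20 addition; 0% is about no effect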). The following applies: TRH receptor agonist cell assay; at 2 µM; stronger effect = higher value. A digest of the protocol: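 Cells 2000/well, 10% FCS, 18 h 33.5C/5% CO2 → fluo-8 Ca dye, RT 30 min–1.5 h → FDSS baseline 10 × 1 s → compound added → 230 cycles (1 s/cycle) agonist mode. TRH controls.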

Experiment [12] addresses Galactokinase (Homo sapiens) (UniProt P51570). Nature of the experiment: qHTS Validation Assay for Inhibitors of Human Galactokinase (GALK) (AID 493189). Also: 0% is about no effect. A digest of the protocol:
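Compounds were pin-transferred into ATP buffer, then GALK-galactose mix was added (final 5 nM enzyme, 100 uM galactose, 35 uM ATP). After 1 h at room temperature, remaining ATP was measured luminescently.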

Experiment [13] in a line: Validation screen for small molecules that induce DNA re-replication in SW480 colon adenocarcinoma cells (AID 504364). Also: 0% is about no effect. A digest of the protocol:
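250 cells/well; compound pinned in; 48 hr, 37 C, 5% CO2; Hoechst added, 40 min; nuclear fluorescence imaged, 405 ex / 500-530 em; re-replication scored as increase in high-intensity nuclei.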

Experiment [14] in a line: Primary qHTS for inhibitors of nuclear receptor binding SET domain protein 2 (NSD2) in an isogenic RCH-ACV NSD2 p.E1099K mutant (9B) (AID 1645876). Also: potency is read from the fitted curve at half-maximal effect; nearly all actives have a fitted effect of over 70% in size.
Experiment [15] is described as follows: Primary qHTS for inhibitors of nuclear receptor binding SET domain protein 2 (NSD2) in an RCH-ACV wild type WT cells (2C) (AID 1645877). Also: potency is read from the fitted curve at half-maximal effect; nearly all actives have a fitted effect of over 70% in size.
Experiment [16] has as its target Glutathione peroxidase 1 (Homo sapiens) (UniProt P07203). Nature of the experiment: Primary qHTS Assay for Inhibitors of Recombinant Selenoprotein Glutathione Peroxidase 1 (GPX1) (AID 1845191). Also: % is scaled to controls: 0 for no effect and ±100 for the full control effect; nearly all actives have a fitted effect of over 65% in size. A digest of the protocol:
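GR-coupled assay: compounds preincubated 30 min at room temperature with GPX1, then reaction started with CHP; final 10 nM GPX1, 1 mM GSH, 0.5 mM CHP, 0.5 mM NADPH, 100 nM GR, 0.01% BSA, pH 7.5 Tris buffer. NADPH fluorescence (340/450 nm) read at 0 and 15 min.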

Experiment [17] can be described thus: qHTS drug screen for cell cycle checkpoint inhibitors in PARPi-resistant BRCA-mutant ovarian cancer cell lines. (AID 1963452; calls by dose curve). The following applies: PEO1/OlaR viability, CellTiter-Glo luminescence, 96 h, stronger effect = lower value. A digest of the protocol:
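PEO1, PEO4 and PEO1/OlaR ovarian cancer cells, 600 per well, exposed 96 h at 37C to a dilution series. Viability read by CellTiter-Glo luminescence, normalized to DMSO and empty wells; activity summarized as Z-AUC.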

A short description of experiment [18]: qHTS assay to identify inhibitors of the type 1 interferon - major histocompatibility complex class I in skeletal muscle: Counter screen cell viability and HiBit confirmation (AID 1347412). Also: % is scaled to controls: 0 for no effect and ±100 for the full control effect; nearly all actives have a fitted effect of over 60% in size. Particulars: iHSKM muscle cells + IFN-b, HiBiT or CellTiter-Glo, 24 h; Viability; at 45.9 µM (top of the series). In outline: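 Myoblasts (C25cl48, HLA-B HiBiT) seeded in medium without dexamethasone, IFN-b 4 ng/ml added except unstimulated columns; 1 hr later compounds pinned (12-pt 1:3, top 46 uM final). Incubated 24 hrs, lysed 10 min, luminescence measured.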

For experiment [19], the target named is Phospholipid hydroperoxide glutathione peroxidase GPX4 (Homo sapiens) (UniProt P36969). Nature of the experiment: Primary qHTS Assay for Inhibitors of Recombinant Selenoprotein Glutathione Peroxidase 4 (GPX4) (AID 1845192). Also: % is scaled to controls: 0 for no effect and ±100 for the full control effect; nearly all actives have a fitted effect of over 65% in size. Particulars: outcome: dose series up to 50 µM unless noted. A digest of the protocol:
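GR-coupled assay: recombinant GPX4 preincubated 30 min with compound at room temperature; final 200 nM GPX4, 1 mM GSH, 0.5 mM cumene hydroperoxide, 0.5 mM NADPH, 100 nM GR, 0.01% BSA, pH 7.5 Tris. NADPH fluorescence (340/450 nm) read at 0 and 15 min.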

The mark [20] stands for this setting: measured here: cell count channel max response.
The mark [21] stands for this setting: measured here: lipid channel max response.
Where [22] appears, read: measured here: PEO1 parental Z-AUC.

Chain of Thyrotropin-releasing hormone receptor (Homo sapiens) (P34981 whole entry, looked up): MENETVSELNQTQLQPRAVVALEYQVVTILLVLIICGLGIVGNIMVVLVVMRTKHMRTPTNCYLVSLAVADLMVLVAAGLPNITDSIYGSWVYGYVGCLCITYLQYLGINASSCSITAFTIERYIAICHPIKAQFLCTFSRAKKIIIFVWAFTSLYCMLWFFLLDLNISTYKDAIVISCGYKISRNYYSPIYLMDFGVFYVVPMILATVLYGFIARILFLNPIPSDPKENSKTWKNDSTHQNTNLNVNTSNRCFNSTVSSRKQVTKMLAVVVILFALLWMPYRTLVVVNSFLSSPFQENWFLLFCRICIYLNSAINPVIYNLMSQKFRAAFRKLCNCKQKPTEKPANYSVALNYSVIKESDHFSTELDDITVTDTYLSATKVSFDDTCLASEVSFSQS
Chain of DNA repair nuclease/redox regulator APEX1 (Homo sapiens) (P27695 whole entry, looked up): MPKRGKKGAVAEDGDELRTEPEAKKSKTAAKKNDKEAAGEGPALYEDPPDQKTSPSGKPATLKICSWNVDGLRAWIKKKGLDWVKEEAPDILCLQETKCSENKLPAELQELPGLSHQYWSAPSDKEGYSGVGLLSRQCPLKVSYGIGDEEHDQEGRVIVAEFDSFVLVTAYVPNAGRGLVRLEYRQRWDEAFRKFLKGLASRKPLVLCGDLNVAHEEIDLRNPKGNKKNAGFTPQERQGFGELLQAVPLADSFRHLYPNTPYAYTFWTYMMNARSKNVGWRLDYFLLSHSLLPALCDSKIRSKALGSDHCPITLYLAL
Chain of Galactokinase (Homo sapiens) (P51570 whole entry, looked up): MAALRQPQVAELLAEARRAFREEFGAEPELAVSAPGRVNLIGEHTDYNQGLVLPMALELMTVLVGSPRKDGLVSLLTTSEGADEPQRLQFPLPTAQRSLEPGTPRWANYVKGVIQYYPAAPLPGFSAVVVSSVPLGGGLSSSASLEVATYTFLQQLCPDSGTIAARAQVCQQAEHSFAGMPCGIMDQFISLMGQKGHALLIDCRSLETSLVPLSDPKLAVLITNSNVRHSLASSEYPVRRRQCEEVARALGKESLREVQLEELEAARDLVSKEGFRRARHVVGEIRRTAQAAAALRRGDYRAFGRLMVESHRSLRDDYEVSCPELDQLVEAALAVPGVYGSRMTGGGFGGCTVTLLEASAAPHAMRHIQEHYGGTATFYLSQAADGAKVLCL
Chain of M-phase phosphoprotein 8 (Homo sapiens) (Q99549 whole entry, looked up): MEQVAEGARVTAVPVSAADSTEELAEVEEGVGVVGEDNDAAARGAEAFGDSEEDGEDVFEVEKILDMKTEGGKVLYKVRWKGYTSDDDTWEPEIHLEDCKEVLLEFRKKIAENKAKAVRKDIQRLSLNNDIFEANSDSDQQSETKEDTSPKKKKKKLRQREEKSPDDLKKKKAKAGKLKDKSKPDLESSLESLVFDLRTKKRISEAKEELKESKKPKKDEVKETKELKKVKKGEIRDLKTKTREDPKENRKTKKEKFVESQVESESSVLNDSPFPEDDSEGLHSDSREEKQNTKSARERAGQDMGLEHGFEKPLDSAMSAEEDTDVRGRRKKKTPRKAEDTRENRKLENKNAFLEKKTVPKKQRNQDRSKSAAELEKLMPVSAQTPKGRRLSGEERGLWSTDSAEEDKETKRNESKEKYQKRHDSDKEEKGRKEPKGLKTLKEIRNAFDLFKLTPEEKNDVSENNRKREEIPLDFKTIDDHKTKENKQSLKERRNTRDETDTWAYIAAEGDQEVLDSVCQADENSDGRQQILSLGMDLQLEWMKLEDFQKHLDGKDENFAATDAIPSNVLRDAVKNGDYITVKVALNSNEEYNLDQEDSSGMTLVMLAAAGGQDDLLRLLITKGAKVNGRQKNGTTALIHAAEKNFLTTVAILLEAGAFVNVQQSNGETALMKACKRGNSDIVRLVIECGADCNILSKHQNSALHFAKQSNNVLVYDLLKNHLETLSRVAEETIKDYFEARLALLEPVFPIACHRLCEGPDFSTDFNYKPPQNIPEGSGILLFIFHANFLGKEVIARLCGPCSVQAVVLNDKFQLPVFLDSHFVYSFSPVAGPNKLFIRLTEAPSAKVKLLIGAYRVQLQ
Chain of ATP-dependent DNA helicase Q1 (Homo sapiens) (P46063 whole entry, looked up): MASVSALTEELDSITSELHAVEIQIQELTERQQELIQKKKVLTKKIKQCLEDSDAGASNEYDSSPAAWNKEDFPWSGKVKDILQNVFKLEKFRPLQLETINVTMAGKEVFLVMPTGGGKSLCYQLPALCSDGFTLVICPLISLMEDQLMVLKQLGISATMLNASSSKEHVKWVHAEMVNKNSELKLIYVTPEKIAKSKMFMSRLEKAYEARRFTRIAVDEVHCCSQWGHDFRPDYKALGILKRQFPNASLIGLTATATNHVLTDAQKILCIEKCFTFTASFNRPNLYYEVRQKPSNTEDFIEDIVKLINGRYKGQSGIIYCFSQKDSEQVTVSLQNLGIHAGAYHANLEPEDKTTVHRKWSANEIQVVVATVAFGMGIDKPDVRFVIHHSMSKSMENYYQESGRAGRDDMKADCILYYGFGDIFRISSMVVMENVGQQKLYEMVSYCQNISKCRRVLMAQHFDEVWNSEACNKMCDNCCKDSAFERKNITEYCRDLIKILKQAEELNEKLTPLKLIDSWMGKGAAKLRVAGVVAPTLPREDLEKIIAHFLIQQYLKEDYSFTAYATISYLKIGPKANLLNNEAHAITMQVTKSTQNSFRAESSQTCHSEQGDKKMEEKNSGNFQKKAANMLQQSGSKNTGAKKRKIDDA
Chain of Glutathione peroxidase 1 (Homo sapiens) (P07203 whole entry, looked up): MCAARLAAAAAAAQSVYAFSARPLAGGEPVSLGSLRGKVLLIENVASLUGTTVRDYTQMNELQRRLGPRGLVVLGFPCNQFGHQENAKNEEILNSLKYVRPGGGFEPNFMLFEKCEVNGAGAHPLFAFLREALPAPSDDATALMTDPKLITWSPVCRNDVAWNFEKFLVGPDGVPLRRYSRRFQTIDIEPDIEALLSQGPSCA
Chain of Phospholipid hydroperoxide glutathione peroxidase GPX4 (Homo sapiens) (P36969 whole entry, looked up): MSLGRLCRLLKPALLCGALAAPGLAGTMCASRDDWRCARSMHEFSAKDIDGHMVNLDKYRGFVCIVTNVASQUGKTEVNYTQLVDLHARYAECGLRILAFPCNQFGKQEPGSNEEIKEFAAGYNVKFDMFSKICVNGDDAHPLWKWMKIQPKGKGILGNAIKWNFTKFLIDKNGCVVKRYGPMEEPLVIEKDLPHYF

In the case of `OC[C@H]1O[C@@H](n2cnc3c(NCCc4ccccc4)ncnc32)[C@H](O)[C@H]1O`, the outcome in experiment [1], in experiment [5], in experiment [7], in experiment [12] and in experiment [13] was inactive. In addition, in experiment [2], the activity change, negative = inhibition was -0.874% (inactive). For the same molecule, the max response in experiment [2] (setting [20]) is -25.2%; in experiment [2] (setting [21]), -26.1%. The Potency entry in experiment [3], in [4], in experiment [6], in [8], in experiment [9] and in [10] was “inactive” each time. In addition, the activation in experiment [11] is -0.5% (inactive).

In the case of `O=C1NC(=O)[C@@H](c2c[nH]c3ccccc23)[C@H]1c1cn2c3c(cccc13)CCC2`, the Potency was 1.18 µM (active) in [14] and 934 nM (active) in experiment [15]. The Potency entry in experiment [16] was “inactive”. Besides, the Z-AUC in experiment [17] is -1.13 (inactive); in experiment [17] (setting [22]), -0.673; in [17] (measured here: PEO4 Z-AUC), -0.711. Further, the activity change, negative = inhibition in experiment [18] was -10.9% (inactive).

Take `CC(N)=NCCCC(N)C(=O)O` (stereo unspecified): the result in [1], in [5], in experiment [7], in experiment [12] and in experiment [13] was inactive. Further, the Potency result in experiment [3], in experiment [4], in experiment [6], in experiment [8], in experiment [9] and in experiment [10] was “inactive” each time. In addition, in experiment [11], the activation was 0.938% (inactive).

Take `NCCNC(=O)c1ccc(Cl)cc1`: the molecule was called inactive in experiment [1], in experiment [5], in [7], in experiment [12] and in [13]. In addition, in experiment [2], the activity change, negative = inhibition is -0.17% (inactive) and -0.521% (inactive). The max response in experiment [2] (setting [20]) is 0.461% and 25.8%; in [2] (setting [21]), 1.39% and 22.5%. For the same molecule, the Potency entry in experiment [3], in experiment [4], in experiment [6], in experiment [8], in [9] and in experiment [10] was “inactive” throughout. Besides, the activation in experiment [11] is 0.625% (inactive).

For the molecule `CC(=O)[C@@]1(O)CC[C@H]2C3CCC4=CC(=O)CC[C@]4(C)C3CC[C@@]21C` (stereo partly specified), the call in [1], in [7], in [12] and in experiment [13] was inactive. For the same molecule, in [2], the activity change, negative = inhibition was 1.08% (inactive). Moreover, the max response was -12.2% in experiment [2] (setting [20]) and -12.4% in experiment [2] (setting [21]). Besides, the Potency entry in experiment [3], in experiment [4], in experiment [6], in experiment [8], in experiment [9] and in experiment [10] was “inactive” each time. Besides, the activation in experiment [11] was 1.5% (inactive).

On to `NC(=O)C1=CN(C2OC(COP(=O)(O)OP(=O)(O)OC[C@H]3O[C@@H](n4cnc5c(N)ncnc54)[C@H](OP(=O)(O)O)[C@H]3O)C(O)C2O)C=CC1` (stereo partly specified), for which the molecule was called inactive in experiment [1], in experiment [5], in [7], in [12] and in experiment [13]. For the same molecule, the activity change, negative = inhibition in [2] was -2.12% (inactive). In addition, the max response in [2] (setting [20]) was -24.1%; in [2] (setting [21]), -21.9%. Further, the Potency result in [3], in experiment [4], in [6], in experiment [8], in experiment [9] and in [10] was “inactive” in each case. In addition, the activation in [11] is -0.125% (inactive).

Turning to `COC1CC(C(=O)c2ccc3c(N)ncc(-c4ccc(-c5cnn(C)c5)cc4)c3n2)C1` (stereo unspecified), the Potency in experiment [14] was 1.48 µM (active); in experiment [15] it was 41.7 nM (active). In addition, the Potency entry in experiment [16] and in [19] was “inactive” in each case. Also, the Z-AUC in [17] was -1.33 (inactive); in [17] (setting [22]), -1.16; in experiment [17] (measured here: PEO4 Z-AUC), -1.1. The activity change, negative = inhibition in experiment [18] was 4.77% (inactive).
